Source: PubChem BioAssay (NCI)
The panel holds about 79,000 compounds, 15% with a hit somewhere; the sample as a whole holds those more often. The source made the active and inactive calls. Cut-off read from the data, not from the text of the source: active = growth inhibition above about 70%; inactive = the rest.

assay: NCI Yeast Anticancer Drug Screen. Data for the bub3 strain (AID 167); settings: S. cerevisiae bub3 mutant strain, at 5.0 µM (retest, dose inferred, filed as 0.5), hits give high values
Summary of the method: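 Steps: expose the mutant yeast strain to compound; grow alongside vehicle-treated cultures; measure growth; express inhibition against the vehicle cultures.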

Row | Structure (SMILES) | growth inhibition
1 | C=C(CCC(C)C1CCC2(C)C3=C(CC(O)C12C)C1(C)CCC(O)C(C)(C)C1CC3)C(C)C(=O)O (stereo not given) | 29% (inactive)
2 | CC(=O)O[C@H]1CC[C@]2(C)C3=CC[C@]4(C)[C@@H](C(C)=O)CC[C@H]4[C@@]34C=C[C@]2(C1)C1C(=O)OC(=O)C14 (stereo not given in full) | 3% (inactive)
3 | CCC1(c2ccc(N3C(=O)c4ccccc4C3=O)cc2)CCC(=O)NC1=O (stereo not given) | -17% (inactive)
4 | O=C(NNS(=O)(=O)c1ccccc1)Nc1ccccc1 | 2% (inactive)
5 | CCN(CC)CCNc1c(C)ccc2cccnc12 | -1% (inactive)
6 | CCOC(=O)CCC(NC(=O)c1ccc(NC(OC)c2nc3cc(C(F)(F)F)ccc3nc2-c2ccccc2)cc1)C(=O)OCC (stereo not given) | 84% (active)
7 | CCCC(O)C[N+](=O)[O-] (stereo not given) | -1% (inactive)
8 | O=C(Nc1cccc(Br)c1)Oc1cccc2cccnc12 | 91% (active)
9 | C=C1CC(C)(COc2ccc3c(C)c(C)c(=O)oc3c2C)OC1=O (stereo not given) | 26% (inactive)
10 | Cc1cc(Br)c(N2C3=C(CC4=C2CCCC4=O)C(=O)CCC3)c(Br)c1 | -10% (inactive)
11 | CCN(CC)CC(O)CNc1ccc(C)c2sc3ccccc3c(=O)c12 (stereo not given) | 10% (inactive)
12 | COC1/C=C/OC2(C)Oc3c(C)c(O)c4c(c3C2=O)C(=O)C=C(NC(=O)/C(C)=C\C=C\C(C)C(OC=O)C(C)C(O)C(C)C(OC(C)=O)C1C)C4=O (stereo not given) | -8% (inactive)
13 | OC(c1cc2ccccc2o1)c1cc2ccccc2s1 (stereo not given) | -6% (inactive)
14 | Nc1nnc(-c2cc([N+](=O)[O-])cc([N+](=O)[O-])c2)o1 | 3% (inactive)
15 | CC1SC(=S)N(c2ccc(Cl)cc2)C1=O (stereo not given) | -3% (inactive)
16 | CCCCCCCCCC(=O)NN=C(C)C | -72% (inactive)
17 | O=C(/C=C/c1ccccc1)C1(c2ccccc2)CC1 | -58% (inactive)
18 | Nc1n[n+](-c2ccccc2)no1 | 43% (inactive)
19 | N#CC(C#N)=C(c1ccccc1)c1ccccc1 | -6% (inactive)
20 | CS(=O)(=O)OCCCN(CCCOS(C)(=O)=O)c1ccc(C=Nc2ccc(-c3csc(COc4ccc(Br)cc4Br)n3)cc2)cc1 | 5% (inactive)

Row | Structure (SMILES) | growth inhibition
21 | CSc1ncnc2ncn(C3OC(CO)C(O)C3O)c12 (stereo not given) | -10% (inactive)
22 | CNC(=O)c1ccc(OC)cc1C1(O)c2ccccc2CCc2ccccc21 | 37% (inactive)
23 | O=[N+]([O-])c1ccc(Oc2c(Cl)cccc2Cl)cc1 | 14% (inactive)
24 | CN(C)C(=O)c1ccc(SC(=S)NCc2ccccc2)cc1 | -11% (inactive)
25 | CC(C)c1ccc(C(=O)OC2CCCCC2)cc1 | 1% (inactive)
26 | O=C(Nc1ccc(C(=O)c2ccccc2)cc1)Nc1ccc(Cl)c(Cl)c1 | 31% (inactive)
27 | O=C1c2ccccc2C(=O)c2sc(Nc3ccc(Cl)cc3)nc21 | 98% (active)
28 | O=C1NC(=O)N(c2ccc([N+](=O)[O-])cc2)C1=O | 6% (inactive)
29 | CCN(CC)CCNc1nc(N)c2nc(-c3ccccc3)c(-c3ccccc3)nc2n1 | -22% (inactive)
30 | CCCCCCCCOc1ccc(/C=C/C(C)=N/NC(N)=NC)cc1OC | 97% (active)
31 | CC1=NN(C(=O)c2ccc(Cl)cc2)C(=O)C1N=Nc1ccc(S(=O)(=O)Nc2ncccn2)cc1 (stereo not given) | -2% (inactive)
32 | CCOC(=O)C(Br)C(Br)c1cccc([N+](=O)[O-])c1 (stereo not given) | 98% (active)
33 | Cc1ccccc1N1CCN(c2c3c(nc4ccccc24)CCCCC3)CC1 | -9% (inactive)
34 | O=S(=O)(O)SCCNCCCCCC1CCCCC1 | 17% (inactive)
35 | CC([N+](=O)[O-])C1(O)C(=O)c2cccc3cccc1c23 (stereo not given) | 14% (inactive)
36 | CCS(CC)(CC)CC1CCCC2=CCC(P(=O)(c3ccccc3)c3ccccc3)CC21 (stereo not given) | -8% (inactive)
37 | O=C(O)C(CS)Nc1c2ccccc2nc2ccccc12 (stereo not given) | -5% (inactive)
38 | CCCCCCCCCCCC1C(C#N)C(=O)NC(=O)C1C#N (stereo not given) | 78% (active)
39 | O=C(O)CCSSCCCCCS(=O)O | -3% (inactive)
40 | CC(C)CNc1cc(Cl)nc(N)n1 | 1% (inactive)
